Assay [1] in a line: qHTS assay to test for compound auto fluorescence at 535 nm (green) in HEK293 cells (AID 720680). (qHTS replaces the single test concentration by a dilution series.)
The nature of assay [2]: qHTS assay to test for compound auto fluorescence at 460 nm (blue) in HEK293 cell free culture (AID 720681). Summed up:
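Compounds were added to cell-free DMEM with 10% FBS and fluorescence read directly. The blue channel used 405 nm excitation and 460 nm emission, with triamterene as the reference fluorophore.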

Assay [3] can be described thus: qHTS assay to test for compound auto fluorescence at 535 nm (green) in HEK293 cell free culture (AID 720682). The method, boiled down: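 Read-out: 485/535 nm fluorescence intensity, calibrated against fluorescein. Medium only (DMEM + 10% FBS, no cells); test compound or DMSO vehicle added by pintool before plate reading.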
The nature of assay [4]: qHTS assay to test for compound auto fluorescence at 590 nm (red) in HEK293 cell free culture (AID 720683). Summed up: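 Cell-free wells of DMEM with 10% FBS received compound, and intrinsic fluorescence was read at excitation/emission 540/590 nm. Values expressed as equivalence to Rose Bengal sodium.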
Assay [5] is described as follows: qHTS assay to test for compound auto fluorescence at 590 nm (red) in HepG2 cell free culture (AID 720684). Summed up: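 Compounds are added to culture medium (MEM, 10% FBS) lacking cells, then fluorescence is read at excitation 540 nm, emission 590 nm, with Rose Bengal sodium as the equivalency standard.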
Assay [6] can be described thus: qHTS assay to test for compound auto fluorescence at 460 nm (blue) in HepG2 cell free culture (AID 720685). Summed up:
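Compound (23 nL) or DMSO pinned into cell-free MEM with 10% FBS; blue fluorescence read at 405/460 nm excitation/emission, expressed as auto-fluorescence equivalency to triamterene.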

A short description of assay [7]: qHTS assay to test for compound auto fluorescence at 535 nm (green) in HepG2 cell free culture (AID 720686).
A short description of assay [8]: qHTS assay to test for compound auto fluorescence at 460 nm (blue) in HepG2 cells (AID 720687). The method, boiled down:
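HepG2 cells in MEM with 10% FBS, attached overnight at 37 C, were exposed to compound or DMSO for 1 hr at 37 C, 5% CO2. Blue fluorescence was read at 405/460 nm, with triamterene as reference fluorophore.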

In assay [9] the target is Glucocorticoid receptor (Homo sapiens) (UniProt P04150). As to the kind of experiment: qHTS assay to identify small molecule agonists of the glucocorticoid receptor (GR) signaling pathway (AID 720691; active = well fitted activation curve with a large enough effect in the signal ratio in the repeat runs, not every such curve was filed as active; inconclusive = weak or mixed curves, or effect the other way; inactive = no such curve, though single readings can be large or run the other way; the % refers to the signal ratio; also: potency is read from the fitted curve at half-maximal effect). As to conditions: GR-bla HeLa, beta-lactamase reporter ratio, 18 h; activation: at 62.4 µM (top of the series). Summed up: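 Beta-lactamase reporter activity, read as fluorescence intensity, was measured in GR-bla HeLa cells exposed to compounds for 18 h at 37 C and then loaded with LiveBLAzer B/G FRET substrate for 2 h at room temperature.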

Assay [10] can be described thus: qHTS assay to identify small molecule antagonists of the glucocorticoid receptor (GR) signaling pathway - cell viability counter screen (AID 720693). Also: nearly all actives have a fitted effect of over 55% in size.
A short description of assay [11]: qHTS assay for identifying genotoxic compounds that show differential cytotoxicity against isogenic chicken DT40 cell lines with known DNA damage response pathways - wild type cell line (AID 743012). Also: nearly all actives have a fitted effect of over 60% in size. Also: potency is read from the fitted curve at half-maximal effect. The method, boiled down: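 Quantitative HTS on parental DT40 cells: 40 h compound treatment at 37 C/5% CO2, with viability then determined by CellTiter-Glo luminescence. Values serve as the DNA repair-proficient reference for differential cytotoxicity.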

A short description of assay [12]: qHTS assay for identifying genotoxic compounds that show differential cytotoxicity against isogenic chicken DT40 cell lines with known DNA damage response pathways - Rev3 mutant cell line (AID 743014). Also: nearly all actives have a fitted effect of over 55% in size. Also: potency is read from the fitted curve at half-maximal effect.
A short description of assay [13]: qHTS assay for identifying genotoxic compounds that show differential cytotoxicity against isogenic chicken DT40 cell lines with known DNA damage response pathways - Rad54/Ku70 mutant cell line (AID 743015). Also: nearly all actives have a fitted effect of over 60% in size. Also: potency is read from the fitted curve at half-maximal effect.
The nature of assay [14]: qHTS assay to identify small molecule antagonists of the androgen receptor (AR) signaling pathway - cell viability counter screen (AID 743033; also: nearly all actives have a fitted effect of over 45% in size).
A short description of assay [15]: qHTS assay to identify small molecule antagonists of the androgen receptor (AR) signaling pathway using the MDA cell line - cell viability counter screen (AID 743041; also: nearly all actives have a fitted effect of over 45% in size). Summed up:
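Same-well cytotoxicity was assessed by CellTiter-Fluor in MDA-kb2 AR-luc cells after 16 h of compound treatment under R1881 agonism.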

In assay [16] the target is Androgen receptor (Homo sapiens) (UniProt P10275). The assay is described as follows: qHTS assay to identify small molecule agonists of the androgen receptor (AR) signaling pathway (AID 743036; active = well fitted activation curve with a large enough effect in the signal ratio in the repeat runs, with a control signal flat, not every such curve was filed as active; inconclusive = weak or mixed curves, or effect the other way; inactive = no such curve, though single readings can be large or run the other way; the % refers to the signal ratio). The method, boiled down:
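HEK293 cells stably carrying a UAS-driven beta-lactamase reporter (GeneBLAzer AR-UAS-bla-GripTite) were plated at 2,000 cells/well, rested 4 h at 37C, then exposed to compounds in DMSO for 16 h. LiveBLAzer B/G FRET substrate was added for 2 h at room temperature; fluorescence read.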

The target is the same in assay [17]. The assay is described as follows: qHTS assay to identify small molecule agonists of the androgen receptor (AR) signaling pathway using the MDA cell line (AID 743040; also: nearly all actives have a fitted effect of over 20% in size). The method, boiled down:
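Human breast carcinoma MDA-kb2 reporter cells (MMTV-luc, AR/GR elements) were treated for 16 h at 37C in 0% CO2 following a 5 h settling period. Signal was quantified by ONE-Glo luminescence.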

The target is the same in assay [18]. As to the kind of experiment: qHTS assay to identify small molecule antagonists of the androgen receptor (AR) signaling pathway using the MDA cell line (AID 743042; also: nearly all actives have a fitted effect of over 55% in size). The method, boiled down:
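MDA-kb2 breast carcinoma cells carrying MMTV-luciferase (AR/GR responsive) were co-treated with compounds and the agonist R1881 for 16 h at 37C. Inhibition read as ONE-Glo luminescence; CellTiter-Fluor fluorescence measured in parallel for cytotoxicity.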

Active and inactive are the calls of the source. Unless noted, calls follow the shape of the dose curve; as a rule, active = well fitted curve in the direction sought with a large enough effect in the repeat runs; inconclusive = weak or mixed curves; inactive = no such curve, though single readings can be large; an effect the other way counts as inactive or inconclusive.

Chain of Glucocorticoid receptor (Homo sapiens) (P04150 whole entry, looked up): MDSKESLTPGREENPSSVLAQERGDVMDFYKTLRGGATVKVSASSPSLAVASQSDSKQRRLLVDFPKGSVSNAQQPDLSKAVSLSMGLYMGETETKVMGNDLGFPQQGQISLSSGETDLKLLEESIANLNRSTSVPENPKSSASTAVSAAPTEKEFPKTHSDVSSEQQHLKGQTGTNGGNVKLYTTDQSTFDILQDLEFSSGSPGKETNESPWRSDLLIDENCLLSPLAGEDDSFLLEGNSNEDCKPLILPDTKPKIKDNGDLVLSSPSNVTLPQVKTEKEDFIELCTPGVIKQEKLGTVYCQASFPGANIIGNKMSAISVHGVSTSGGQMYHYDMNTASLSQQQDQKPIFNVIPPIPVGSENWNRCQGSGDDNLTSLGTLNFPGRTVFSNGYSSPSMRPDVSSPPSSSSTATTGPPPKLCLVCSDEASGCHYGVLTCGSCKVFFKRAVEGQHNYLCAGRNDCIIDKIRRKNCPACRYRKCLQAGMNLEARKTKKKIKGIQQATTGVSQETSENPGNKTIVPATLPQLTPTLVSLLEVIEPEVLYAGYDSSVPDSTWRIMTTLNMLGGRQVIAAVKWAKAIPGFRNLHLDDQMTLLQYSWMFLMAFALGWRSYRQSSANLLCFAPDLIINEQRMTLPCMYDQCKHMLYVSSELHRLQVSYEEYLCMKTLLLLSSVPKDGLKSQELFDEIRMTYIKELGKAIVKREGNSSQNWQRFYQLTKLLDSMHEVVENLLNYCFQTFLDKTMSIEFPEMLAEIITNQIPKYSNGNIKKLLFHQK
Chain of Androgen receptor (Homo sapiens) (P10275 whole entry, looked up): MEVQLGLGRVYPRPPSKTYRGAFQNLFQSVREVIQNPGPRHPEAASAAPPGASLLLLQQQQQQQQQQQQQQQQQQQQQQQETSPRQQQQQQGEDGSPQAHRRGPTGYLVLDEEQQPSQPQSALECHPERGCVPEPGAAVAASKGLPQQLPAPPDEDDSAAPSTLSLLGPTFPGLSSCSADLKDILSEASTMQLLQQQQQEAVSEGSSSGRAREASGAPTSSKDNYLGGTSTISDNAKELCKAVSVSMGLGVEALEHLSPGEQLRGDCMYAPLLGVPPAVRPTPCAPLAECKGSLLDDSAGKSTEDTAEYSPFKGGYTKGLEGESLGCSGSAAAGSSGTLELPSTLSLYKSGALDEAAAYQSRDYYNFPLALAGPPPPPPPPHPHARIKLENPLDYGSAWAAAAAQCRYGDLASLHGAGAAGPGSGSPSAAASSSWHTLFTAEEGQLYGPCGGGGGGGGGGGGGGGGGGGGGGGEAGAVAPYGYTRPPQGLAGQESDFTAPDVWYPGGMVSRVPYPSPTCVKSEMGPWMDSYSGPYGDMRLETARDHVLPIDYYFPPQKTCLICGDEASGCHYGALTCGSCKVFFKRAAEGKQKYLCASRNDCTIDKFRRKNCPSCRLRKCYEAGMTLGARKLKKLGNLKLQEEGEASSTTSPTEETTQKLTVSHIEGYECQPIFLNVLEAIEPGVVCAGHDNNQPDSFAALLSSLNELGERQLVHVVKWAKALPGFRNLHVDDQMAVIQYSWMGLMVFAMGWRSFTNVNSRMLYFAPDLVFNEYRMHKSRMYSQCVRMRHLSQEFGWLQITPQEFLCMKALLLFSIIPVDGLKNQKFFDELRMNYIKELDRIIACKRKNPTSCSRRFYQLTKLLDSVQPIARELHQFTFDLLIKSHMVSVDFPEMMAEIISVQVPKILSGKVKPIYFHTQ

Regarding `CCCCCCCCCCCC(=O)N(CCO)CCO`, the Potency result in assay [1], in [2], in assay [3], in assay [4], in assay [5] and in [7] was “inactive” throughout. Moreover, the Potency result in assay [9], in assay [10], in assay [14] and in assay [15] was “inactive” in each case. For the same compound, the outcome in assay [6] and in assay [8] was inactive. The Potency was 29.8 µM (active) in assay [11], 26.6 µM (active) in assay [12] and 26.6 µM (active) in [13].

For `c1ccc2c(c1)Sc1ccccc1N2CCN1CCCC1`, the Potency entry in assay [1], in [2], in [3], in [4], in assay [5] and in assay [7] was “inactive” each time. Also, the Potency result in assay [9], in assay [10], in assay [14] and in [15] was “inactive” in each case. Besides, the compound was classed as inactive in [6] and in assay [8]. Besides, the Potency was 10.6 µM (active) in assay [11], 8.41 µM (active) in assay [12] and 16.8 µM (active) in assay [13].

`COc1ccc(CC2c3cc(OC)c(OC)cc3CC[N+]2(C)CCC(=O)OCCCCCOC(=O)CC[N+]2(C)CCc3cc(OC)c(OC)cc3C2Cc2ccc(OC)c(OC)c2)cc1OC` (configuration not stated): the Potency result in [1], in assay [2], in assay [3], in assay [4], in assay [5] and in assay [7] was “inactive” throughout. The Potency entry in assay [10], in assay [11], in assay [12], in assay [13], in assay [14] and in assay [15] was “inactive” each time. The outcome in [6] and in assay [8] was inactive. The Potency in assay [9] is 1.29 µM [inconclusive] (active).

Consider `N[C@H](CCC(=O)O)C(=O)O`, for which the Potency result in assay [1], in assay [2], in [3], in [4], in [5] and in [7] was “inactive” throughout. In addition, the Potency result in [9], in assay [10], in assay [11], in assay [12], in assay [13] and in [14] was “inactive” throughout. Further, the Potency result in [15] is “inactive”. For the same compound, the compound was called inactive in [6] and in assay [8].

Turning to `CC(C)(C)c1ccc(CN2CCN(C(c3ccccc3)c3ccc(Cl)cc3)CC2)cc1` (configuration not stated), the Potency entry in assay [1], in assay [2], in assay [3], in assay [4], in assay [5] and in [7] was “inactive” in each case. For the same compound, the Potency result in assay [9], in assay [10], in assay [14], in assay [16], in assay [17] and in assay [15] was “inactive” each time. Moreover, in assay [18], the Potency result is “inactive”. The compound was called inactive in assay [6] and in assay [8]. Also, the figures for the Potency in assay [11], in assay [12] and in assay [13] were 5.31 µM (active), 4.22 µM (active) and 8.41 µM (active), respectively.

Turning to `O=C(CO)[C@@H](O)[C@H](O)[C@@H](O)C(=O)O`, the Potency result in assay [1], in assay [2], in assay [3], in [4], in [5] and in assay [7] was “inactive” throughout. In addition, the Potency entry in assay [9], in assay [10], in [11], in assay [12], in assay [13] and in assay [14] was “inactive” in each case. For the same compound, in assay [15], the Potency entry is “inactive”. Moreover, the result in assay [6] and in assay [8] was inactive.

For the compound `C[C@]12C=CC(=O)C=C1CC[C@@H]1[C@@H]2[C@@H](O)C[C@@]2(C)[C@H]1CC[C@]2(O)C(=O)COC(=O)CCC(=O)O`, the Potency result in assay [1], in [2], in [3], in assay [4], in [5] and in [7] was “inactive” throughout. For the same compound, the Potency entry in assay [10], in assay [11], in assay [12], in assay [13] and in assay [14] was “inactive” each time. In addition, the call in assay [6] and in assay [8] was inactive. Also, the Potency in assay [9] is 0.268 µM [inconclusive] (active).

The values above are taken from PubChem BioAssay (Tox21).
